Laboratory results: PubChem BioAssay (NCATS)
Results filed as inconclusive are left out. Active and inactive are the calls of the source. Calls come from the whole dose curve; as a rule, active = well fitted inhibition curve with a large enough effect; inconclusive = small, poorly fitted or top-dose-only effect; inactive = no such curve, though single readings can be large or run the other way.

molecular target: Retinal dehydrogenase 2 (Homo sapiens) (UniProt O94788); experiment: qHTS for Inhibitors of the Aldehyde Dehydrogenase Family (ALDH1A2) Confirmation screens (AID 2061314); settings: ALDH1A2 enzyme inhibition qHTS confirmation; series mostly up to 45.9 µM; note: nearly all actives have a fitted effect of over 65% in size
Potency is the fitted concentration of half-maximal effect.

Potency, active:
COc1ccc(-c2nc(CNS(=O)(=O)c3cccc(F)c3)cs2)cc1 5.76 µM

Potency, inactive:
Cc1nc2c(c(C)c1CCC(=O)Nc1ccc(F)cc1)c(=O)n(C)c(=O)n2C
Cn1nc(C(=O)N2CCOCCNC(=O)CC2)c2ccccc21
CCc1nn2c(=O)c(S(=O)(=O)Nc3ccc(C(C)C)cc3)c(C)nc2s1
Cc1ccc(-c2nnc3ccccc3c2C(=O)Nc2cccc(C(F)(F)F)c2)cc1
CCOc1ccccc1NC(=O)CN(C)S(=O)(=O)c1ccc(C(=O)N2CCOCC2)s1
COc1ccc(CC(=O)N2CCC3(CC2)CN([S+](=O)([O-])c2ccccc2)CCO3)cc1
COC(=O)c1cc(C)nc2c1c(=O)nc(SCc1ccccc1C)n2C1CC1
COc1cccc(-c2nn(-c3ccccc3)c(OC(C)=O)c2-c2ccc(NC(=O)C3CCCC3)cc2)c1
COc1ccc(NS(=O)(=O)c2ccc3[nH]c(=O)ccc3c2)cc1OC
O=C(COc1ccccc1-c1nc(-c2ccccc2)no1)Nc1cccc([N+](=O)[O-])c1
COc1ccc(OC)c(CNC(=O)C2CCCCN2S(=O)(=O)c2ccc(F)cc2)c1 (stereo not given)
Cc1cc(C)n2nc(CNS(=O)(=O)c3cccc(Cl)c3)nc2n1
COc1ccc(S(=O)(=O)N2CCC(N(C(=O)C3CC3)C3CCOCC3)CC2)cc1
COc1ccc(OC)c(NC(=O)CSc2nnc3ccc4ccccc4n23)c1
Cc1ccc2cccc(NC(=O)COc3ccccc3[N+](=O)[O-])c2n1
COc1ccc(S(=O)(=O)N2CCOC[C@H](Oc3ccc(C(F)(F)F)cc3)C2)cc1
O=C(c1n[nH]c2ccccc12)N1CCCC(Cc2noc(-c3cnccn3)n2)C1 (stereo not given)
COCCn1cnnc1CN(C)C(=O)c1ccc2nc(C)cn2c1
Cc1ccc(S(=O)(=O)N2CCC(C(=O)Nc3ccc(Oc4ccccc4)cc3)CC2)cc1
Cc1nn2c(=O)cc(COC(=O)c3ccc(F)cc3)nc2s1
O=C(c1nccc2ccccc12)N1CCc2nc3cc[nH]n3c(=O)c2C1
COc1ccc(-c2nocc2CCC(=O)NCCc2ccc(S(N)(=O)=O)cc2)cc1
CCOc1ccc(-c2cc(C(=O)NC(C)c3ccccc3)c3ccccc3n2)cc1 (stereo not given)
CCOc1ccc(N(C)S(=O)(=O)c2cc(-c3cc(C)no3)ccc2OC)cc1
Cc1ccc(CN(C(=O)COc2ccc([N+](=O)[O-])cc2)c2ccccn2)cc1
COc1cc(OC)cc(C(=O)NCCc2csc3nc(-c4ccccc4F)nn23)c1
CC(Cn1cncn1)NC(=O)c1cccc(S(=O)(=O)N2CCOCC2)c1 (stereo not given)
COc1ccc(NC(=O)c2ccco2)cc1NC(=O)c1ccccc1[N+](=O)[O-]
COc1ccccc1C(=O)Nc1cc(-c2cccc(Br)c2)nn1-c1ccccc1
COc1cc2nc(NC(=O)c3ccc(S(=O)(=O)N4CCOCC4)cc3)sc2cc1OC
COc1ccc(OC)c(S(=O)(=O)Nc2ccc3[nH]c(=O)[nH]c3c2)c1
COc1cccc(-c2cccc(C(=O)N3CCN([S+](=O)([O-])c4ccccc4)CC3)c2)c1
COc1ccccc1CCNc1ncnc2c1nnn2C
CC(C)OCCCn1c(SCc2ccccc2Cl)nc2c(sc3ccccc32)c1=O
COc1ccc(OC)c(N(CC(=O)NCc2ccccc2)S(=O)(=O)c2ccccc2)c1
COc1ccc(S(=O)(=O)NCc2nc3nc(C)cc(C)n3n2)cc1OC
COc1cc(-c2noc(-c3ccc(NC4CCCCC4)c([N+](=O)[O-])c3)n2)cc(OC)c1OC
O=C(CC1N=C2c3ccccc3N=C(SCc3cccc(F)c3)N2C1=O)NCc1cccs1 (stereo not given)
COCCNC(=O)CNC(=O)c1ccc(-c2cccc(C(F)(F)F)c2)cc1
